Laboratory results: PubChem BioAssay (NCATS)
Results filed as inconclusive are left out. Entries that show only a call come without a potency. Active and inactive are the calls of the source. Calls follow the shape of the dose curve; as a rule, active = well fitted curve in the direction sought with a large enough effect; inconclusive = small, poorly fitted or top-dose-only effect, or another doubt; inactive = no such curve, though single readings can be large; an effect the other way counts as inactive or inconclusive.

How the values were obtained:
[1] = biological target: Protein phosphatase 1D (Homo sapiens) (UniProt O15297); assay: Rhodamine-PBP qHTS Assay for Modulators of WT P53-Induced Phosphatase 1 (WIP1) (AID 1347425)
Procedure, shortened: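 5 nM WIP1 + 10 uM Rh-PBP, 50 mM Tris pH 7.5, 30 mM MgCl2, 1 mM TCEP, 0.1 mM EGTA, BSA; cpds pinned, 1 hr RT; + 10 uM phosphopeptide; fluorescence 1-min reads x 11 min; delta = f1 - f0.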

[2] = Primary qHTS for inhibitors of La Crosse Virus (LACV) - induced cell death in SH-SY5Y cells (AID 1508616);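 also: top concentration of the series differs between compounds; higher means more rescue of cells from virus-induced death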
Procedure, shortened: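 Luminescent ATP readout (ATPLite 1step, 5 min room temperature) measured rescue from LACV-induced death after 6 days of infection at 0.01 MOI; normalized to infected DMSO wells and uninfected DMSO wells.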

[3] = biological target: Calcium and integrin-binding protein 1 (Homo sapiens) (UniProt Q99828); assay: Primary qHTS for Identification of Calcium Integrin Binding Protein 1 (CIB1) Competitor (AID 1508620); also: potency is read from the fitted curve at half-maximal effect
Procedure, shortened: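 Fluorescence polarization competition: GST-tagged CIB1 (1 uM final) preincubated with compound 15 min at room temperature, then FITC-labelled alphaIIb peptide (100 nM final) added. After 15 min at room temperature, polarization read at Ex 480/Em 540.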

[4] = biological target: Protein phosphatase 1D (Homo sapiens) (UniProt O15297); assay: RapidFire Mass Spectrometry qHTS Assay for Modulators of WT P53-Induced Phosphatase 1 (WIP1) (AID 1347424);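 also: amount of dephosphorylated VEPPL-S-QETFS peptide product formed by WIP1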; also: potency is read from the fitted curve at half-maximal effect
Procedure, shortened: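 10 nM WIP1 preincubated with compounds 1 hr at room temperature in pH 7.5 Tris buffer with 30 mM MgCl2, 1 mM TCEP; 2 uM VEPPL-pS-QETFS phosphopeptide for 5 min, formic acid quench; dephosphorylated product quantified by RapidFire MS against labelled standard.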

[5] = biological target: Calcium and integrin-binding protein 1 (Homo sapiens) (UniProt Q99828); assay: Confirmatory qHTS for Identification of Calcium Integrin Binding Protein 1 (CIB1) Competitor (AID 1508617); also: potency is read from the fitted curve at half-maximal effect; nearly all actives have a fitted effect of over 65% in size
Procedure, shortened: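 Confirmatory qHTS measures displacement of a FITC-alphaIIb peptide (100 nM) from CIB1-GST (1 uM) by fluorescence polarization. Calcium-containing HEPES buffer, pH 7.4; two 15 min room-temperature incubations.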

Protein phosphatase 1D (Homo sapiens), sequence (O15297 whole entry, looked up): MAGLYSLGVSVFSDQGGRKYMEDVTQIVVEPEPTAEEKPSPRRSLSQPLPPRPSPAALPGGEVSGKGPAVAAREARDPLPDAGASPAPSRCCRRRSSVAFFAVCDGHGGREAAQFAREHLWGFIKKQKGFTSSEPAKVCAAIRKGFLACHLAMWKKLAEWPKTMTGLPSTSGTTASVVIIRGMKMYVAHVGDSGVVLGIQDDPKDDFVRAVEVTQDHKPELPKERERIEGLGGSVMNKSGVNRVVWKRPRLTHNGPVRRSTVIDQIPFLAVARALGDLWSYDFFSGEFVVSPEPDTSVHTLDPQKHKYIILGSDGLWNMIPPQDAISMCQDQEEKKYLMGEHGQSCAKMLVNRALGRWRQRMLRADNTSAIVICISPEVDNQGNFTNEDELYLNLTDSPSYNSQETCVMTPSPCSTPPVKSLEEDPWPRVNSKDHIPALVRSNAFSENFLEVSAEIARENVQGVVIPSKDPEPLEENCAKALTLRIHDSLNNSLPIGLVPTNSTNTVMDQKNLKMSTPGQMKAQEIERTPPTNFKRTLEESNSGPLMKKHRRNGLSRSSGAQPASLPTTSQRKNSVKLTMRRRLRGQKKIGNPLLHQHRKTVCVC
Calcium and integrin-binding protein 1 (Homo sapiens), sequence (Q99828 whole entry, looked up): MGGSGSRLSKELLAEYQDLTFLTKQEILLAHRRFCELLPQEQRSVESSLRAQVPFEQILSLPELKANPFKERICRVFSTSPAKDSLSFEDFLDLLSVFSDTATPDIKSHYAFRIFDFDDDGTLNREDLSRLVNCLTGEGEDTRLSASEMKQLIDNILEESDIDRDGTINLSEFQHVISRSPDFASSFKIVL

SMILES | outcome [1] | outcome [2] | Potency [3] | Potency [4] | Potency [5]
C#C[C@]1(OC(C)=O)CC[C@H]2[C@@H]3CCC4=C/C(=N/O)CC[C@@H]4[C@H]3CC[C@@]21CC | inactive | inactive | inactive | – | –
Nc1ccc(S(=O)(=O)NCc2ccccc2)cc1 | inactive | – | inactive | inactive | –
O=S(c1cc(Cl)cc(Cl)c1O)c1cc(Cl)cc(Cl)c1O | – | – | inactive | 31.6 µM (active) | –
Cc1ncc(CO)c(C=O)c1O | inactive | inactive | inactive | – | –
OC1C(O)C(O)C(O)C(O)C1O (stereo not drawn) | inactive | – | – | – | –
CCCN(CCc1cccs1)[C@H]1CCc2c(O)cccc2C1 | inactive | inactive | inactive | – | –
O=C1C(=O)c2ccccc2C(O)=C1C1CCC(c2ccc(Cl)cc2)CC1 (stereo not drawn) | inactive | – | inactive | inactive | –
CCC(CC)(CC(=O)Nc1cccc(/C=C/c2nc(C3CCC3)cs2)c1)C(=O)O | – | inactive | inactive | inactive | –
CCOc1ccccc1OCCN[C@H](C)Cc1ccc(OC)c(S(N)(=O)=O)c1 | inactive | inactive | inactive | – | –
C[C@@]12C(=O)OC(=O)[C@]1(C)C1CCC2O1 | inactive | – | inactive | inactive | –
Oc1c(Cl)cc(Cl)c(Cl)c1Cc1c(O)c(Cl)cc(Cl)c1Cl | – | inactive | – | 8.91 µM (active) | –
COc1ccc(S(=O)(=O)N2c3ccc(Cl)cc3[C@@](O)(c3ccccc3Cl)[C@H]2C(=O)N2CCC[C@@H]2C(N)=O)cc1OC | inactive | inactive | inactive | – | –
CN(Cc1ccc(C(C)(C)C)cc1)Cc1cccc2ccccc12 | inactive | – | inactive | inactive | –
Nc1ccc(C(=O)NCC(=O)O)cc1 | inactive | – | inactive | inactive | –
O=C(O)C1(C(=O)O)CCC1.[NH2-].[NH2-].[Pt+2] | – | inactive | inactive | 11.2 µM (active) | –
CCCN(CCC)S(=O)(=O)c1ccc(C(=O)O)cc1 | inactive | – | inactive | inactive | –
OCc1ccccn1 | inactive | – | inactive | – | –
C/C=C/c1ccc(O)c(OC)c1 | inactive | inactive | inactive | – | –
Cc1cccc(C)c1NC(=O)CN1CCCCCC1 | inactive | inactive | inactive | – | –
NC(=S)N/N=C/c1cccnc1 | inactive | inactive | inactive | – | –

SMILES | outcome [1] | outcome [2] | Potency [3] | Potency [4] | Potency [5]
CCc1oc2ccccc2c1C(=O)c1cc(I)c(O)c(I)c1 | – | inactive | – | – | 35.5 µM (active)
Cc1ccccc1OCC(O)CO (stereo not drawn) | inactive | inactive | inactive | – | –
CC(=O)Nc1ncc([N+](=O)[O-])s1 | inactive | inactive | inactive | – | –
COP(=O)(OC)OC(c1ccc(Cl)cc1)P(=O)(OC)OC (stereo not drawn) | inactive | inactive | inactive | – | –
CNCCc1ccccn1 | inactive | inactive | inactive | – | –
CC(=O)Nc1ccc(S(=O)(=O)Nc2ccc([N+](=O)[O-])cc2)cc1 | inactive | inactive | inactive | – | –
Oc1ccc(Cl)cc1Cc1cc(Cl)ccc1O | – | inactive | 79.4 µM (active) | – | 44.7 µM (active)
C[C@H]1O[C@@H](O[C@H]2CC[C@@]3(C)[C@H](CC[C@@H]4[C@@H]3C[C@@H](O)[C@]3(C)[C@@H](C5=CC(=O)OC5)CC[C@]43O)C2)C[C@H](O)[C@@H]1O[C@H]1C[C@H](O)[C@H](O[C@H]2C[C@H](O)[C@H](O[C@@H]3O[C@H](CO)[C@@H](O)[C@H](O)[C@H]3O)[C@@H](C)O2)[C@@H](C)O1 | inactive | – | inactive | – | –
CN(C)CCC[C@@]1(c2ccc(F)cc2)OCc2cc(C#N)ccc21 | inactive | – | inactive | – | –
O=C(Nc1ncc([N+](=O)[O-])s1)c1cccs1 | – | inactive | inactive | – | –
NC(=O)n1c(O)c(C(=O)c2cccs2)c2cc(Cl)ccc21 | – | inactive | inactive | – | –
Cc1ccc(O)c([C@H](CCN(C(C)C)C(C)C)c2ccccc2)c1 | inactive | – | inactive | – | –
CCCCN1C[C@H](O)[C@@H](O)[C@H](O)[C@H]1CO | inactive | – | inactive | – | –
CCNC(=O)NCc1cccc(Cl)c1 | inactive | inactive | inactive | – | –
NCc1ccccc1Sc1ccccc1CO | inactive | inactive | inactive | – | –
O=C(O)P(=O)(O)O | inactive | – | inactive | – | –
O=C1OC(CN2CCOCC2)CN1/N=C/c1ccc([N+](=O)[O-])o1 (stereo not drawn) | inactive | inactive | inactive | – | –
Cc1cn([C@H]2C[C@H](F)[C@@H](CO)O2)c(=O)[nH]c1=O | inactive | – | inactive | – | –
CC(C)n1c(/C=C/[C@@H](O)C[C@@H](O)CC(=O)O)c(-c2ccc(F)cc2)c2ccccc21 | inactive | inactive | inactive | – | –
